Measured values as given in PubChem BioAssay (Tox21).
A number with no mark means an inactive call. Inconclusive results are not listed. A call without a number means that no potency is given here. Calls of active or inactive are those of the source. Unless noted, calls come from the whole dose curve.

Assays:
[1] = target: Gonadotropin-releasing hormone receptor (Homo sapiens) (UniProt P30968); assay: Human gonadotropin-releasing hormone receptor (GnRHR) small molecule agonists, calcium flux assay in GnRHR-HEK293 cells (AID 1920063); note: nearly all actives have a fitted effect of over 35% in size
Procedure, shortened: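 Agonist mode: compounds at 15 concentrations, in triplicate, went onto calcium dye-loaded GnRHR-HEK293 cells. Intracellular calcium was then followed as 480/540 nm fluorescence at 1 s intervals over 3 min.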

[2] = target: KiSS-1 receptor (Homo sapiens) (UniProt Q969F8); assay: Human kisspeptin (KISS1R) small molecule agonists, calcium flux assay in KISS1R-HEK293 cells (AID 1920064; active = well fitted activation curve with a large enough effect in the repeat runs)
Procedure, shortened: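 Agonist mode: intracellular calcium rise tracked at 1 s intervals over 3 min (480/540 nm) immediately after compound addition to dye-loaded KISS1R-HEK293 stable cells. Each compound tested at 15 concentrations in triplicate.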

[3] = p53 small molecule agonists, cell-based qHTS assay with human liver microsomes (AID 1963577)
Procedure, shortened: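 Cells carrying a p53-responsive bla reporter were rested 5 h (37 C, 5% CO2) before compound transfer. Human liver microsomes plus NADPH, 0.5 mg/mL final apiece, supplied metabolism during the 16 h 37 C exposure.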

[4] = p53 small molecule agonists, cell-based qHTS assay with rat liver microsomes (AID 1963578)
Procedure, shortened: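 Fluorescence from a beta-lactamase reporter under a p53 response element was measured after cells had been incubated 16 h at 37 C with test compound and rat liver microsomes plus NADPH (0.5 mg/mL final each).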

[5] = p53 small molecule agonists, cell-based qHTS assay with human liver microsomes: qHTS cell viability counter screen (AID 1963579); note: nearly all actives have a fitted effect of over 45% in size
Procedure, shortened: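 Seed p53RE-bla cells at 4,000 per well; incubate 5 h at 37 C; add compound, human liver microsomes and NADPH; incubate 16 h at 37 C; add CellTiter-Glo; after 30 min at room temperature, read luminescence.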

[6] = p53 small molecule agonists, cell-based qHTS assay with rat liver microsomes: qHTS cell viability counter screen (AID 1963580); note: nearly all actives have a fitted effect of over 45% in size
Procedure, shortened: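 Cytotoxicity counter screen: intracellular ATP read by CellTiter-Glo luminescence in the p53 reporter wells. HCT-116 p53RE-bla cells were treated for 16 h at 37 C alongside rat liver microsomes and NADPH, each 0.5 mg/mL final.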

[7] = target: 5-hydroxytryptamine receptor 2A (Homo sapiens) (UniProt P28223); assay: 5-hydroxytryptamine receptor 2A (HTR2A) small molecule antagonists, cell-based qHTS assay (AID 1963586); note: nearly all actives have a fitted effect of over 45% in size; note: potency is the fitted concentration of half-maximal effect
Procedure, shortened: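 CHO cells stably expressing human HTR2A were plated for 18 h at 37 C, then loaded with calcium dye for 1 h. Compounds were preincubated 5 min at room temperature before DOI (4 nM solution) was added. Kinetic fluorescence was read for 3 min.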

[8] = target: 5-hydroxytryptamine receptor 2A (Homo sapiens) (UniProt P28223); assay: 5-hydroxytryptamine receptor 2A (HTR2A) small molecule agonists, cell-based qHTS assay (AID 1963587); note: nearly all actives have a fitted effect of over 30% in size; note: potency is the fitted concentration of half-maximal effect
Procedure, shortened: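 Kinetic calcium-flux fluorescence (2 min, 1 sec intervals) after compound addition in agonist mode. HTR2A-CHO cells were cultured 18 h, then dye-loaded 1 h at 37 C.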

[9] = target: Muscarinic acetylcholine receptor M1 (Homo sapiens) (UniProt P11229); assay: Cholinergic receptor muscarinic 1 (CHRM1) small molecule antagonists, cell-based qHTS assay (AID 1963588); note: nearly all actives have a fitted effect of over 40% in size
Procedure, shortened: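 Compounds were tested at 15 concentrations in three independent runs. Dye-loaded CHRM1-CHO cells were exposed 5 min at room temperature before stimulation by acetylcholine added at 50nM. Intracellular calcium was read kinetically on FDSS for 3 min.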

[10] = target: Muscarinic acetylcholine receptor M1 (Homo sapiens) (UniProt P11229); assay: Cholinergic receptor muscarinic 1 (CHRM1) small molecule agonists, cell-based qHTS assay (AID 1963589); note: nearly all actives have a fitted effect of over 35% in size
Procedure, shortened: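 Agonist-mode calcium-flux screen: compounds at 15 concentrations, three independent runs, were pin-transferred onto dye-loaded human CHRM1-CHO cells. Fluorescence was then recorded kinetically every second over minutes.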

[11] = cAMP Responsive Elements (CRE) small molecule agonists, cell-based qHTS assay (AID 1963590)
Procedure, shortened: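 Agonist mode: compound added to CRE-bla HEK 293T cells (2,000/well, 18 h after plating) for 3 h at 37 C/5% CO2. Reporter activity detected via FRET beta-lactamase substrate, 2 h room-temperature loading.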

[12] = cAMP Responsive Elements (CRE) small molecule antagonists, cell-based qHTS assay (AID 1963591; active = well fitted inhibition curve with a large enough effect in the signal ratio in the repeat runs, not every such curve was filed as active; the % refers to the signal ratio)
Procedure, shortened: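 Antagonist mode: compounds are added alongside the adenylyl cyclase activator NKH477 (0.25 uM final) to CRE-bla HEK293T cells for 3 h. LiveBLAzer FRET substrate, 2 h at room temperature, reports bla expression.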

[13] = target: Beta-2 adrenergic receptor (Homo sapiens) (UniProt P07550); assay: Adrenergic beta2 receptor (ADRB2) small molecule antagonists, cell-based qHTS assay (AID 1963592); note: series mostly up to about 92 µM; nearly all actives have a fitted effect of over 50% in size
Procedure, shortened: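 Assay format: CHO-ADRB2 cells, 18-20hr seeding at 37C/5% CO2, then compound plus 1nM isoproterenol agonist mix for 0.5hr RT. Homogeneous time-resolved fluorescence cAMP detection after 1hr, expressed as 665/615 nm ratio.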

[14] = target: D(2) dopamine receptor (Homo sapiens) (UniProt P14416); assay: Dopamine D2 receptor (DRD2) small molecule agonists, cell-based qHTS assay (AID 1963594); note: nearly all actives have a fitted effect of over 35% in size
Procedure, shortened: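 cAMP accumulation in DRD2-HEK293 cells measured by HTRF after 1 h detection; compounds added 10 min before NKH477 (200nM […]) forskolin-analogue stimulation, 30 min at room temperature, with Ro20-1724 present at 0.1 mM final.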

[15] = G protein-coupled receptor (GPCR) small molecule agonists, calcium flux assay: HEK293 wild type cell line counter screen (AID 1920065)
Procedure, shortened: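 Calcium flux counter screen: compound added in agonist mode at 15 concentrations in triplicate to dye-loaded parental HEK293 cells. Fluorescence (480/540) read kinetically for 3 min; ATP served as positive control.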

[16] = p53 small molecule agonists, cell-based qHTS assay: qHTS cell viability counter screen (AID 1963581); note: nearly all actives have a fitted effect of over 45% in size
Procedure, shortened: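 Counter screen read by CellTiter-Glo luminescence (ATP content, 30 min at room temperature), run in the same wells as the beta-lactamase reporter read. HCT-116 p53RE-bla cells saw compounds for 16 h at 37 C.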

[17] = p53 small molecule agonists, cell-based qHTS assay (AID 1963582; active = well fitted activation curve with a large enough effect in the signal ratio in the repeat runs, not every such curve was filed as active; the % refers to the signal ratio)
Procedure, shortened: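 Read-out is beta-lactamase FRET fluorescence after 2 h at room temperature with LiveBLAzer B/G substrate. p53 response element-bla cells were treated 16 h at 37 C with compounds in DMSO, added 5 h after seeding.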

[18] = target: D(2) dopamine receptor (Homo sapiens) (UniProt P14416); assay: Dopamine D2 receptor (DRD2) small molecule antagonists, cell-based qHTS assay (AID 1963595; active = well fitted inhibition curve with a large enough effect in the signal ratio in the repeat runs, with a control signal flat; the % refers to the signal ratio; note: potency is the fitted concentration of half-maximal effect)
Procedure, shortened: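 Stable D2 receptor HEK293 line, 24 h after seeding. Compound preincubated 10 min, then quinpirole (12 nM) with forskolin analogue NKH477 (200 nM), 30 min, room temperature. Detection by time-resolved FRET of cAMP.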

[19] = target: Beta-2 adrenergic receptor (Homo sapiens) (UniProt P07550); assay: Adrenergic beta2 receptor (ADRB2) small molecule agonists, cell-based qHTS assay (AID 1963593);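 note: CHO cells stably overexpressing human ADRB2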
Procedure, shortened: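 CHO cells stably over-expressing ADRB2 were plated overnight at 37C, then dosed with compounds plus a stimulation mix containing 100uM IBMX and 25uM Ro-20-1724 for 0.5hr at room temperature. cAMP was measured by HTRF competition, 1hr.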

Sequence of KiSS-1 receptor (Homo sapiens) (Q969F8 whole entry, looked up): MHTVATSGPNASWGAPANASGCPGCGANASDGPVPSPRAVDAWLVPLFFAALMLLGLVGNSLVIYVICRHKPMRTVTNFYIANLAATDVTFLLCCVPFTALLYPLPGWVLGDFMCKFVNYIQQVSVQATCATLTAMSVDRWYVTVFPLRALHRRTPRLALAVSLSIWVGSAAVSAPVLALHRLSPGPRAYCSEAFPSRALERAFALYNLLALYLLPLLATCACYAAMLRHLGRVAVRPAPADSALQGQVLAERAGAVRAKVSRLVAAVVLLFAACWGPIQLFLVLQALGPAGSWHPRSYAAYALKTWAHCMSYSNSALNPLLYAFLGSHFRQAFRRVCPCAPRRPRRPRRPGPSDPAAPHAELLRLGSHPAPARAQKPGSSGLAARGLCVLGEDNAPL
Sequence of Gonadotropin-releasing hormone receptor (Homo sapiens) (P30968 whole entry, looked up): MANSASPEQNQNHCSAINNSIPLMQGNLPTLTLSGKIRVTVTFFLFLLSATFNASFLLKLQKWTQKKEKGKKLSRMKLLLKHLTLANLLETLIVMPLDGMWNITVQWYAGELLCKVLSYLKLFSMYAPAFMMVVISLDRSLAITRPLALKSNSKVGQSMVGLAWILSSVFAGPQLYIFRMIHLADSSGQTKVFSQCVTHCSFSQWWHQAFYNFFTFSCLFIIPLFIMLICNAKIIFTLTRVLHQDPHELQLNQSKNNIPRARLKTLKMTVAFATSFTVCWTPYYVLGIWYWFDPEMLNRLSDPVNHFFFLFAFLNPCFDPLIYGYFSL
Sequence of Beta-2 adrenergic receptor (Homo sapiens) (P07550 whole entry, looked up): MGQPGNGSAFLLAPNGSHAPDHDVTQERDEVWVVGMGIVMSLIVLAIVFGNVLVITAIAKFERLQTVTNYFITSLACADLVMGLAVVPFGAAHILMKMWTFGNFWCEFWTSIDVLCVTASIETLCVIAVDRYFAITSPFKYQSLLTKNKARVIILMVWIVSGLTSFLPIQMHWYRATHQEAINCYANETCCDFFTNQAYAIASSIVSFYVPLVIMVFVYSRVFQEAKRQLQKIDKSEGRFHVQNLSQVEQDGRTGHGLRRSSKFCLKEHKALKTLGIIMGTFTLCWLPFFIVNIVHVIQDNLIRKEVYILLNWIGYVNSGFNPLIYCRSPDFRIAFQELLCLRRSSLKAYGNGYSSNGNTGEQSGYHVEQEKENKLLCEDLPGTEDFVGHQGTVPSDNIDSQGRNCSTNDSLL
Sequence of 5-hydroxytryptamine receptor 2A (Homo sapiens) (P28223 whole entry, looked up): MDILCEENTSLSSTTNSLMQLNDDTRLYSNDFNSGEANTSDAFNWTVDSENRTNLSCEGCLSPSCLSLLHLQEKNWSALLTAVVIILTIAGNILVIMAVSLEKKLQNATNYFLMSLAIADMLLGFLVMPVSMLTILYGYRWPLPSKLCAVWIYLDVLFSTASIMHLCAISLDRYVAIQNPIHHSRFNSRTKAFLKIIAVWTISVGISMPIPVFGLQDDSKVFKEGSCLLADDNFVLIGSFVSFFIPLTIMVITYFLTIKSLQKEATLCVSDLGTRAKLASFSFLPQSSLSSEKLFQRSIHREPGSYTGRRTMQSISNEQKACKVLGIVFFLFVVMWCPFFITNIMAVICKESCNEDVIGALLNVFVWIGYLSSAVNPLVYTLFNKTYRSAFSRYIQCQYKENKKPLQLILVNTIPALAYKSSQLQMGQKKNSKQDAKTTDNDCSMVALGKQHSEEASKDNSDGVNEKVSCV
Sequence of D(2) dopamine receptor (Homo sapiens) (P14416 whole entry, looked up): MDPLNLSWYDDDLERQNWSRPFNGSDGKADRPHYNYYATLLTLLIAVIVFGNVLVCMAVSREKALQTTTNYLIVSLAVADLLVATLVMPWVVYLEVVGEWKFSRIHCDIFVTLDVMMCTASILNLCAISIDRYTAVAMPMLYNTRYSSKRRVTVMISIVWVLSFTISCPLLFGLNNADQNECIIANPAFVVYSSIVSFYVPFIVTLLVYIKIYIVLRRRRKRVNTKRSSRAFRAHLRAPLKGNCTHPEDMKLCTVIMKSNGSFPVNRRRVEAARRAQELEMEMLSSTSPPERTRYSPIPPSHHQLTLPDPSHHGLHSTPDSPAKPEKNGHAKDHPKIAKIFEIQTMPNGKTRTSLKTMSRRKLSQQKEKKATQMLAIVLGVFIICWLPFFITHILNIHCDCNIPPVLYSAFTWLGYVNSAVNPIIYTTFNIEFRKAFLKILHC
Sequence of Muscarinic acetylcholine receptor M1 (Homo sapiens) (P11229 whole entry, looked up): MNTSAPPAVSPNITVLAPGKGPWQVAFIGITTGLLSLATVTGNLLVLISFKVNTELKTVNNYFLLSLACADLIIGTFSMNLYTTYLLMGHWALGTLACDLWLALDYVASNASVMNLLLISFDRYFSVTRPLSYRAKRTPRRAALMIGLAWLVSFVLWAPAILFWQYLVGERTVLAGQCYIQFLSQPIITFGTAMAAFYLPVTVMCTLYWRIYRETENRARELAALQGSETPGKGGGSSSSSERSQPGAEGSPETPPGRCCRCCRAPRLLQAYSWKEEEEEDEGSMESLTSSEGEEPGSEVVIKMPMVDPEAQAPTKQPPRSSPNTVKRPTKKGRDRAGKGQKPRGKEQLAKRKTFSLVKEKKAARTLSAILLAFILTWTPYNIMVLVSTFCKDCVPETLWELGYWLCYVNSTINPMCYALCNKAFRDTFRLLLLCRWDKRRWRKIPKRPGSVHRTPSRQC

| SMILES | Potency [1] | Potency [2] | Potency [3] | Potency [4] | Potency [5] | Potency [6] | Potency [7] | Potency [8] | Potency [9] | Potency [10] | Potency [11] | Potency [12] | Potency [13] | Potency [14] | Potency [15] | Potency [16] | Potency [17] | Potency [18] | Potency [19] |
| --- | --- | --- | --- | --- | --- | --- | --- | --- | --- | --- | --- | --- | --- | --- | --- | --- | --- | --- | --- |
| c1ccc2c(c1)OCC(C1=NCCN1)O2 (stereo not drawn) | inactive | inactive | inactive | inactive | inactive | inactive | inactive | inactive | inactive | inactive | inactive | inactive | inactive | inactive |  |  |  |  |  |
| O=C(CBr)OCc1ccccc1 |  | inactive | inactive | inactive | inactive |  |  | inactive |  |  | inactive | inactive | inactive | inactive | inactive | inactive | inactive | inactive |  |
| S=C(SSC(=S)N1CCCCC1)N1CCCCC1 | inactive | inactive | inactive | inactive | inactive |  | inactive | 10.7 µM (active) | inactive | inactive | inactive |  | inactive | inactive |  |  | inactive | inactive | inactive |
| COc1ccc(/C(=C/C(=O)N2CCOCC2)c2ccc(Cl)cc2)cc1OC | inactive |  |  | inactive | inactive | inactive |  | inactive | inactive | inactive |  |  | inactive | inactive | inactive | inactive | inactive | inactive | inactive |
| O=C1Nc2ccc(Cl)cc2C(c2ccccc2)=NC1O (stereo not drawn) | inactive |  |  |  |  |  | inactive | inactive | inactive | inactive | inactive |  | inactive | inactive | inactive |  | inactive |  | inactive |
| CC1(C)C(/C=C(\Cl)C(F)(F)F)C1C(=O)OC(C#N)c1cccc(Oc2ccccc2)c1 (stereo not drawn) |  | inactive | inactive | inactive |  | inactive |  | inactive | inactive | inactive | inactive | inactive | inactive | inactive | inactive | inactive | inactive |  |  |
| CCC1(c2cnc[nH]2)Cc2ccccc2C1 |  |  | inactive | inactive | inactive | inactive |  |  |  |  |  |  |  |  |  | inactive | inactive |  |  |
| O=C(O)/C=C/C(=O)O |  |  | inactive | inactive | inactive | inactive |  |  |  |  |  |  |  |  |  | inactive | inactive |  |  |
| CCCCC(CC)COC(=O)c1ccccc1C(=O)OCC(CC)CCCC (stereo not drawn) | inactive |  | inactive | inactive | inactive | inactive |  |  |  |  |  |  | inactive |  |  |  |  | inactive |  |
| CC(C)(C)c1ccc(O)cc1 |  |  |  |  |  |  | inactive | inactive | inactive |  |  |  | inactive | inactive |  |  |  |  | inactive |
| Cc1ccc2ccccc2c1C |  |  |  |  |  |  | inactive | inactive | inactive | inactive |  |  | inactive | inactive |  |  |  | inactive |  |
| CC(c1ccc(O)cc1)(c1ccc(O)cc1)c1ccc(O)cc1 |  | inactive |  |  | inactive | inactive | 23.7 µM (active) | 49 µM (active) | inactive | inactive |  |  | inactive |  | inactive |  |  | inactive | inactive |
| c1cc[c]([Hg][c]2ccccc2)cc1 | inactive |  | inactive |  |  |  | inactive | inactive |  | inactive |  |  |  | inactive | inactive |  |  | 4.33 µM (active) |  |
| CN/C(=N\[N+](=O)[O-])NCC1CCOC1 (stereo not drawn) | inactive |  | inactive | inactive | inactive | inactive | inactive |  | inactive |  | inactive |  | inactive | inactive | inactive | inactive | inactive | inactive | inactive |
| CC(C)C[C@H](NC(=O)CNC(=O)[C@H](Cc1ccc(O)cc1)NC(=O)[C@H](CO)NC(=O)[C@H](Cc1c[nH]c2ccccc12)NC(=O)[C@H](Cc1cnc[nH]1)NC(=O)[C@@H]1CCC(=O)N1)C(=O)N[C@@H](CCCN=C(N)N)C(=O)N1CCC[C@H]1C(=O)NCC(N)=O (stereo in doubt) |  |  |  |  |  |  | inactive | inactive |  | inactive |  |  |  |  |  |  |  |  |  |
| Nc1ccccc1C(=O)Oc1ccc2ccccc2c1 |  | inactive | inactive | inactive | inactive | inactive | inactive | inactive | inactive | inactive |  |  | inactive | inactive |  |  | inactive | inactive |  |
